# Compounds with a hit are over-represented: about 3.8% of the library has one in this group of screens.
# tim10-1 inh: growth inhibitors of tim10-1 mutant yeast; 2.2% of 330,000 active; inhibition, % at 20 µM; S. cerevisiae tim10-1 ts strain growth, BacTiter-Glo, 24 h;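 active = inhibition of at least 40%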;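 note: mutant grown at 25 °C; 0% = DMSO wells with yeast and 100% = wells holding no yeast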
# Yeast superoxide: yeast age-related superoxide inhibition as caloric restriction mimetic | S. cerevisiae aged cells, superoxide DHE fluorescence; stronger effect = lower value | superoxide response (% of plate mean), % at 10 µM | 0.18% of 330,000 active | AID 2690;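 active = superoxide response under a set limit, about three screen SD below normal, cut at about 65% in these data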;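 note: yeast aged for seven days with compound at 30 °C before DHE staining; 100% = average MFI of all compound-treated wells on the plate with controls excluded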
# tim23-1 inh: tim23-1 yeast growth inhibition; S. cerevisiae tim23-1 growth, BacTiter-Glo luminescence, 24 h; inhibition, % at 20 µM; 1.3% of 330,000 active; AID 463212;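 active = growth inhibition of the mutant yeast at or above 50%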;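 note: temperature-sensitive mutant grown at 25 °C; plate controls were DMSO-treated mutant yeast for no effect and medium wells lacking yeast for full effect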
# TIM10 inh: TIM10 yeast growth inhibition; S. cerevisiae TIM10 strain growth, BacTiter-Glo luminescence, 24 h; inhibition, % at 10 µM; 1.4% of 330,000 active;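 active = inhibition of 40% or more at the single tested concentration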;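 note: wild-type TIM10 isogenic control strain grown at permissive 25 °C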
# NALP3 yeast inh: inhibitors of NALP3 inflammasome in yeast. Yeast reconstituted NLRP3/ASC/caspase-1, beta-gal luminescence, 24 h. inhibition, % at 10 µM. 0.39% of 330,000 active. AID 2825;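 active = inhibition of 50% or more; inactive = inhibition below 50%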;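 note: plate controls were induced DMSO wells for no effect and uninduced yeast grown without galactose for full effect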
# tim23-1 confirm: tim23-1 yeast growth inhibition, confirmed; 83% of 4,400 active; S. cerevisiae tim23-1 growth, BacTiter-Glo luminescence, 24 h; shares compounds with tim23-1 inh; inhibition, % at 20 µM;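 active = inhibition above about 39% in either of two replicate wells at 20 µM, limit read from the data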;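 note: temperature-sensitive tim23-1 mutant grown at 25 °C; 0% = DMSO wells with yeast and 100% = medium wells without yeast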
# * hit, by the source's call; nt = not tested or not shown.
SMILES,tim10-1 inh,Yeast superoxide,tim23-1 inh,TIM10 inh,NALP3 yeast inh,tim23-1 confirm
C[C@@H]1CC=C[C@@H]2[C@H]1C(=O)N(Cc1ccccc1)[C@H]2c1ccccc1Br,22,87,52*,15,nt,34
CN1C(=O)/C(=C\c2ccco2)N=C1c1ccc(Cl)cc1Cl,20,88,71*,30,0,44*
CCSc1nnc2n1C(C)(C)Cc1ccccc1-2,19,103,7,11,16,nt
Cc1ccc(OCC(=O)Nc2cccc(S(=O)(=O)N3CCCCCC3)c2)cc1C,-9,101,2,1,14,nt
COC(=O)Nc1ccc2c(c1)Nc1ccccc1CC2,32,91,66*,6,12,42*
O=C(O)/C=C\C(=O)Nc1ccc(Oc2ccc(Br)cc2)cc1,7,126,53*,1,31,15
CCCS(=O)(=O)Nc1cccc(-c2nc3cccnc3s2)c1,20,107,23,4,4,nt
COCC(C)n1c(C)cc(C(=O)COC(=O)c2c(NC(C)=O)sc(C)c2C)c1C (stereo unspecified),13,89,8,2,4,nt
Fc1ccc(/C=N/n2c(C3CCCCC3)n[nH]c2=S)cc1,35,114,71*,34,22,32
Cn1cc(/C=C/C(=O)N2CCCC(C(=O)c3ccc(C(C)(C)C)cc3)C2)cn1 (stereo unspecified),38,110,22,3,-1,nt
CCC(=O)Nc1ccc(C(=O)OCc2ccc(Cl)c(Cl)c2)cc1,10,95,3,4,16,nt
O=C(CSc1ccc2ccccc2n1)N/N=C/c1ccc(O)cc1,1,104,20,7,12,nt
Cc1ccc(SCCC(=O)OC(C(=O)NC(N)=O)C(C)C)cc1 (stereo unspecified),4,121,13,18,5,nt
CCOC(=O)CNc1c(-c2ccc(OC)cc2)nc2ccc(Cl)cn12,13,107,53*,24,31,48*
COc1cccc2c1C(=O)C=C(C)C2=O,27,98,50*,30,13,47*
O=C(Nc1ccc(Cl)cc1Cl)c1cc2ccccc2o1,2,99,7,-12,17,nt
COc1ccc(S(=O)(=O)N2CCOC23CCN(S(=O)(=O)c2ccc(Cl)cc2)CC3)cc1,36,100,52*,33,-1,42*
O=C1NC(c2cccc(Br)c2)=N/C1=C\c1ccco1,26,92,56*,31,7,35
CCOC(=O)CSc1nc2ccccc2c(=O)n1CC,23,94,29,-9,13,nt
Oc1ccc(N=C/C=C/c2ccc(Br)cc2)cc1-c1nc2ccccc2s1,23,100,64*,30,25,44*
CC(C)[C@H](NC(=O)C1CCN(S(=O)(=O)c2ccccc2)CC1)C(=O)NCc1ccc(F)cc1,7,95,-1,-1,8,nt
O=C(Nc1ccc(OC(=O)c2ccco2)cc1)c1ccco1,-8,94,35,29,-14,nt
Cc1ccc(S(=O)(=O)N2CCCN(S(=O)(=O)c3ccccc3Br)CC2)cc1,22,103,52*,2,nt,24
O=C(Nc1ccc(Cl)c(Cl)c1)Nc1ccon1,29,106,53*,24,-3,48*
Cc1ccnc(NC(=O)c2cc(F)c(F)cc2Cl)n1,28,101,62*,20,0,47*
SMILES,tim10-1 inh,Yeast superoxide,tim23-1 inh,TIM10 inh,NALP3 yeast inh,tim23-1 confirm
COc1cc(CNC(C)C)c(Br)cc1OC1CCCC1,13,88,14,1,21,nt
CCc1nc(Nc2cccc(O)c2)c2oc3ccccc3c2n1,9,106,60*,29,16,46*
O=C(CSc1cccc[n+]1[O-])Nc1ccccc1Oc1ccccc1,37,107,69*,32,-19,76*
CC(C)Oc1cccc(C(=O)NC(=S)Nc2ccccc2)c1,17,97,51*,26,4,36
Clc1ccccc1C(c1ccccc1)(c1ccccc1)n1ccnc1,-177,115,-23,-103,4,nt
COC(=O)/C=C/c1cccc([C@H]2[C@@H]3C=CC[C@@H](C)[C@@H]3C(=O)N2Cc2ccccc2)c1,24,101,51*,11,nt,34
CCN(C(=O)Cc1c(C(=O)O)n(C)c2ccccc12)c1cccc(C)c1,19,99,31,19,9,nt
COc1ccc(N(C(C)C(=O)N/N=C(\C)C(C)(C)C)S(C)(=O)=O)cc1 (stereo unspecified),12,98,24,5,18,nt

# Screening data (PubChem)
